Source: the supplement of paper PMC7695840
Where a name gives a salt, the structure may show the parent alone.

Legend:
[1] = test system: Staphylococcus aureus MW2 delta-mecA (mecA-); experiment: normalized GFP fluorescence (growth of mecA- strain) (fraction of control range); higher = more growth of mecA- strain; conditions: compound concentration: 150 uM; cefoxitin: subinhibitory; fluorescent label: GFP
In short: (§1)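 Compound at 150 μM (1.5% DMSO) in 1536-well plates received 5 µL/well of pre-induced S. aureus MW2 cells mixed 1:1, gene-carrying with DsRed and gene-deleted with GFP, in LB with a daily-set subinhibitory antibiotic dose, single replicate. After 20 h unshaken at 37 °C, 90% humidity, DsRed (540/590) and GFP (485/520) were measured and scaled per plate between single-strain control medians. Plates with high untreated ratios and rows with DsRed/GFP >10 were excluded.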

[2] = test system: Staphylococcus aureus MW2 (mecA+); experiment: normalized DsRed fluorescence (growth of mecA+ strain) (fraction of control range); higher = more growth of mecA+ strain; conditions: compound concentration: 150 uM; cefoxitin: subinhibitory; fluorescent label: DsRed
In short: as §1

SMILES | normalized GFP fluorescence [1] | normalized DsRed fluorescence [2]
O=C(NC(Cc1cc(=O)[nH]c2ccccc12)C(=O)O)c1ccc(Cl)cc1 (stereo unspecified) [Rebamipide] | 0.175 | 0.942
Cc1c(OCC(F)(F)F)ccnc1C[S@@+]([O-])c1nc2ccccc2[nH]1 | 0.348 | 0.452
CN1C(C(=O)Nc2ccccn2)=C(O)c2sccc2S1(=O)=O | 0.0134 | 0.778
CCC(CC)[C@H](NC(C)=O)[C@@H]1[C@H](O)[C@@H](C(=O)O)C[C@H]1NC(=N)N [Peramivir Trihydrate] | 0.634 | 0.659
CN(C)CCOC(c1ccccc1)c1ccccc1 | 0.272 | 0.789
C[C@H]1[C@H](NC(=O)/C(=N\OC(C)(C)C(=O)O)c2csc(N)n2)C(=O)N1S(=O)(=O)O [Aztreonam (Azactam, Cayston)] | 0.136 | 1.17
CN(C)CC(c1ccc(O)cc1)C1(O)CCCCC1 (stereo unspecified) | 0.107 | 1.1
OCCN1CCN(CCCN2c3ccccc3Sc3ccc(C(F)(F)F)cc32)CC1 | 0.0603 | 1.68
CC1=CC(=O)c2ccccc2C1=O | 0.0466 | 0.307
CC(=O)[C@H]1CC[C@H]2[C@@H]3C=CC4=CC(=O)CC[C@@]4(C)[C@@H]3CC[C@]12C | 0.56 | 0.456
O=C1c2cccc3c2[C@H](CCC3)CN1[C@@H]1CN2CCC1CC2 [Palonosetron HCl] | 0.203 | 0.709
Cn1c(=O)c2nc[nH]c2n(C)c1=O | 0.449 | 0.42
CCCNC(=O)NS(=O)(=O)c1ccc(Cl)cc1 | 0.221 | 0.489
CC(CN(C)C)CN1c2ccccc2CCc2ccccc21 (stereo unspecified) | 0.0825 | 1.55
CCCCOc1ccc(C(=O)CCN2CCCCC2)cc1 | 0.00391 | 0.36
CCN(CC)Cc1cc(Nc2ccnc3cc(Cl)ccc23)ccc1O | 0.205 | 0.684
Nc1nc2c(ncn2COC(CO)CO)c(=O)[nH]1 | 0.466 | 0.948
Cc1cccc(N(C)C(=S)Oc2ccc3ccccc3c2)c1 | 0.561 | 0.911
CCc1nc(N)nc(N)c1-c1ccc(Cl)cc1 | 0.211 | 0.879
O=C(O)c1cccnc1 [Niacin (Nicotinic acid)] | 0.536 | 0.614
CCC(C)n1ncn(-c2ccc(N3CCN(c4ccc(OCC5COC(Cn6cncn6)(c6ccc(Cl)cc6Cl)O5)cc4)CC3)cc2)c1=O (stereo unspecified) | 0.389 | 0.642

SMILES | normalized GFP fluorescence [1] | normalized DsRed fluorescence [2]
C[C@@H]1CCN(C(=O)CC#N)C[C@@H]1N(C)c1ncnc2[nH]ccc12 | 0.325 | 0.9
COC(=O)C1=C(C)NC(C)=C(C(=O)OC)C1c1ccccc1[N+](=O)[O-] | 0.0465 | 0.832
COc1cc2c(Oc3ccc4[nH]c(C)cc4c3F)ncnc2cc1OCCCN1CCCC1 [Cediranib (AZD2171)] | -0.00111 | 1.4
Cc1ccc(O)c([C@H](CCN(C(C)C)C(C)C)c2ccccc2)c1 [Tolterodine tartrate (Detrol LA)] | 0.08 | 0.489
COc1ccccc1OCC(O)COC(N)=O (stereo unspecified) | 0.207 | 0.692
CC(C)(S)[C@@H](N)C(=O)O | 0.302 | 1.21
CO[C@@]1(NC(=O)CSCC#N)C(=O)N2C(C(=O)O)=C(CSc3nnnn3C)CS[C@@H]21 | 0.268 | 0.711
NC(=O)C1(N2CCCCC2)CCN(CCCC(=O)c2ccc(F)cc2)CC1 | 0.529 | 0.733
CCOC(=O)[C@H](CCc1ccccc1)N[C@@H](C)C(=O)N1CCC[C@H]1C(=O)O | 0.325 | 0.611
CC(CCc1ccccc1)NCC(O)c1ccc(O)c(C(N)=O)c1 (stereo unspecified) | 0.745 | 0.7
O=C1CCc2ccc(OCCCCN3CCN(c4cccc(Cl)c4Cl)CC3)cc2N1 | 0.0969 | 0.824
NC(=O)c1cn(Cc2c(F)cccc2F)nn1 [Rufinamide (Banzel)] | 0.199 | 0.955
CCN1C(=O)NC(c2ccccc2)C1=O (stereo unspecified) | 0.469 | 1.21
C/C=C/c1ccc(OC)cc1 | 0.443 | 0.71
C1N2CN3CN1CN(C2)C3 | 0.209 | 0.452
CCC(=O)O[C@]1(C(=O)SCF)[C@H](C)C[C@H]2[C@@H]3C[C@H](F)C4=CC(=O)C=C[C@]4(C)[C@@]3(F)[C@@H](O)C[C@@]21C | 0.777 | 0.959
C[C@]12CC[C@@H]3c4ccc(O)cc4C[C@@H](CCCCCCCCC[S+]([O-])CCCC(F)(F)C(F)(F)F)[C@H]3[C@@H]1CC[C@@H]2O (stereo partly specified) | 0.185 | 0.667
COCCc1ccc(OCC(O)CNC(C)C)cc1 (stereo unspecified) | 0.861 | 0.587
Clc1ccc(C(c2ccccc2Cl)C(Cl)Cl)cc1 (stereo unspecified) | 0.148 | 0.731
Cc1ccc([C@@H]2O[C@H](CO)[C@@H](O)[C@H](O)[C@H]2O)cc1Cc1ccc(-c2ccc(F)cc2)s1 [Canagliflozin] | -0.0143 | 0.755
CC1(C)[C@@H](OC(=O)CCC(=O)O)CC[C@]2(C)[C@H]3C(=O)C=C4[C@@H]5C[C@@](C)(C(=O)O)CC[C@]5(C)CC[C@@]4(C)[C@]3(C)CC[C@@H]12 | 0.146 | 0.249

SMILES | normalized GFP fluorescence [1] | normalized DsRed fluorescence [2]
C[C@]12C=CC(=O)N[C@@H]1CC[C@@H]1[C@@H]2CC[C@]2(C)[C@@H](C(=O)Nc3cc(C(F)(F)F)ccc3C(F)(F)F)CC[C@@H]12 [Dutasteride] | 0.284 | 0.52
O=C(CCCN1CCC(O)(c2ccc(Cl)cc2)CC1)c1ccc(F)cc1 | 0.45 | 1.19
CN1CCN(C2=Nc3cc(Cl)ccc3Nc3ccccc32)CC1 [Clozapine (Clozaril)] | 0.0909 | 1.01
Cc1nc2n(c(=O)c1CCN1CCC(c3noc4cc(F)ccc34)CC1)CCCC2O (stereo unspecified) | 0.379 | 0.72
CCC1(c2ccccc2)C(=O)NCNC1=O | 0.33 | 0.811
CNC(=C[N+](=O)[O-])NCCSCc1ccc(CN(C)C)o1 | 0.32 | 0.742
OCc1cccnc1 | 0.896 | 0.471
COc1cc2c(cc1Cc1cccc(Cl)c1F)c(=O)c(C(=O)O)cn2[C@H](CO)C(C)C [Elvitegravir (GS-9137)] | 0.0202 | 0.102
CC1=C(C(=O)O)N2C(=O)[C@@H](NC(=O)[C@H](N)c3ccc(O)cc3)[C@H]2SC1 | 0.0167 | 1.2
NCCCC[C@H](N[C@@H](CCc1ccccc1)C(=O)O)C(=O)N1CCC[C@H]1C(=O)O | 0.972 | 0.642
CC(C)[C@H](N)C(=O)OCCOCn1cnc2c(=O)nc(N)[nH]c21 [Valaciclovir HCl] | 0.302 | 0.782
COc1cc2nc(N3CCN(C(=O)C4CCCO4)CC3)nc(N)c2cc1OC (stereo unspecified) [Terazosin HCl (Hytrin)] | 0.321 | 0.745
N#CC[C@H](C1CCCC1)n1cc(-c2ncnc3[nH]ccc23)cn1 | 0.187 | 0.956
CC1(C)[C@@H](O)CC[C@]2(C)[C@H]3C(=O)C=C4[C@@H]5C[C@@](C)(C(=O)O)CC[C@]5(C)CC[C@@]4(C)[C@]3(C)CC[C@@H]12 [Enoxolone (Glycyrrhetin)] | 0.0336 | 0.987
N=C(N)NC(=N)NCCc1ccccc1 | 0.435 | 0.624
CC1(C)O[C@@H]2C[C@H]3[C@@H]4CCC5=CC(=O)C=C[C@]5(C)[C@@]4(F)[C@@H](O)C[C@]3(C)[C@]2(C(=O)CO)O1 | 0.603 | 0.613
CC(=O)CCCCn1c(=O)c2c(ncn2C)n(C)c1=O | 0.276 | 0.952
O=C(O)Cc1ccccc1Nc1c(Cl)cccc1Cl [Diclofenac] | 0.0393 | 0.175
CC(=O)O[C@H]1CC[C@@]2(C)C(=CC[C@@H]3[C@@H]2CC[C@]2(C)C(c4cccnc4)=CC[C@@H]32)C1 [Abiraterone Acetate (CB7630)] | 0.278 | 0.65
CC1(C)NC(=O)N(c2ccc([N+](=O)[O-])c(C(F)(F)F)c2)C1=O | 0.333 | 0.86
CC(C)Cn1cnc2c(N)nc3ccccc3c21 | 0.18 | 1.09

SMILES | normalized GFP fluorescence [1] | normalized DsRed fluorescence [2]
O=c1[nH]c(=O)n([C@H]2C[C@H](O)[C@@H](CO)O2)cc1I [Idoxuridin] | 0.512 | 0.959
O=NN(CCCl)C(=O)NCCCl | 0.549 | 0.898
CCCCOc1ccc(CC(=O)NO)cc1 [Bufexamac] | 0.312 | 0.828
CCCN(CCC)S(=O)(=O)c1ccc(C(=O)O)cc1 | 0.462 | 0.343
Cn1c(=O)c2c(ncn2C)n(C)c1=O | 0.319 | 0.708
CC(C(=O)O)c1ccc(C(=O)c2cccs2)cc1 (stereo unspecified) | 0.344 | 0.423
COC(=O)Nc1nc2cc(C(=O)c3ccccc3)ccc2[nH]1 | 0.145 | 1.25
CN(C/C=C/c1ccccc1)Cc1cccc2ccccc12 | 0.0944 | 1.02
CCOC(=O)[C@H](CCc1ccccc1)N[C@@H](C)C(=O)N1Cc2ccccc2C[C@H]1C(=O)O | 0.324 | 0.737
CN1CCc2cccc3c2[C@H]1Cc1ccc(O)c(O)c1-3 | 0.463 | 0.543
CCC1NC(=O)c2cc(S(N)(=O)=O)c(Cl)cc2N1 (stereo unspecified) | 0.601 | 0.513
O=C(Oc1ccccc1C(=O)O)c1ccccc1O | 0.297 | 0.236
Cc1cc(-c2ccccc2)nnc1NCCN1CCOCC1 | 0.44 | 0.611
COC(=O)N[C@H](C(=O)N1CCC[C@H]1c1ncc(-c2ccc(-c3ccc(-c4cnc([C@@H]5CCCN5C(=O)[C@@H](NC(=O)OC)C(C)C)[nH]4)cc3)cc2)[nH]1)C(C)C | 0.242 | 0.788
COc1ccc(-c2cc(=O)c3c(O)cc(O[C@@H]4O[C@H](CO[C@@H]5O[C@@H](C)[C@H](O)[C@@H](O)[C@H]5O)[C@@H](O)[C@H](O)[C@H]4O)cc3o2)cc1O [Diosmin] | 0.55 | 1.27
CC(=O)c1ccc2c(c1)N(CCCN(C)C)c1ccccc1S2 | 0.165 | 1.27
Oc1ccc(O)cc1 | 0.379 | 0.882
COc1cc2nc(N3CCN(C(=O)c4ccco4)CC3)nc(N)c2cc1OC | 0.593 | 0.809
CCN(CC)C(=O)N1CCN(C)CC1 | 0.599 | 0.455
CC1=C(/C=C/C(C)=C/C=C/C(C)=C\C(=O)O)C(C)(C)CCC1 | 0.0602 | 0.671
